# Assay results: the supplement of paper PMC10646978
# ± gives the standard deviation.
# Tests used:
# Settings in all cases: modulator concentration 10 µM
# [1] = test system: RAW-Dual (murine macrophage reporter line); test: NF-kB reporter (SEAP) activity fold change vs agonist alone; higher = enhanced NF-kB activity
# Method in brief: (§1)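 Compound reached 10 μM final in each well by pin transfer, onto RAW-Dual murine macrophage reporter cells seeded at 50 000 per well in 384-well plates. After 1 hour at 37 °C, the cells were stimulated overnight with a PRR agonist. SEAP in the supernatant was read with QUANTI-Blue at 620 nm absorbance for NF-κB, and Lucia luciferase was read with QUANTI-Luc luminescence for IRF. Each signal was turned into fold change against the mean agonist-only control on the same plate, and two replicate plates were averaged with propagated errors.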
# [2] = test system: RAW-Dual (murine macrophage reporter line); test: IRF reporter (Lucia luciferase) activity fold change vs agonist alone; higher = enhanced IRF activity
# Method in brief: as §1
# [3] = test system: RAW-Dual (murine macrophage reporter line); test: viability score (confluency relative to resting cells, overnight) (fraction); higher = more viable, active = viable (0.7 or more)
# Method in brief: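 RAW-Dual macrophages in 384-well plates were treated overnight with compound at 10 μM final. IncuCyte imaging recorded confluency, and IncuCyte software built two confluency masks across every imaged well. The viability score expresses confluency relative to resting cells and was judged against a cutoff, which a compound met only if both masks exceeded 70% of resting cells.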
# [4] = agonist: CpG ODN 1826 0.5 ug/mL
SMILES,"NF-kB reporter [1, 4]",NF-kB reporter ([1]; agonist: LPS 0.1 ug/mL),NF-kB reporter ([1]; agonist: MPLA […]),IRF reporter ([2]; agonist: 3'3'-cGAMP 10 ug/mL),IRF reporter ([2]; agonist: LPS 0.1 ug/mL),IRF reporter ([2]; agonist: MPLA […]),viability score [3]
c1coc(CNc2nc(-c3ccncc3)cs2)c1,0.857 ± 0.073,0.863 ± 0.13,1.25 ± 0.11,0.492 ± 0.03,1.12 ± 0.08,1.14 ± 0.097,0.981 (active)
O=C(CCCN1CCN(c2ccccn2)CC1)c1ccc(F)cc1,0.595 ± 0.084,1.05 ± 0.1,0.952 ± 0.056,0.924 ± 0.12,1.37 ± 0.12,1.15 ± 0.12,0.977 (active)
O=C(c1csc(-c2ccccc2)n1)N1CCCN(C2CCC2)CC1,0.763 ± 0.041,1.17 ± 0.094,0.937 ± 0.063,0.927 ± 0.081,1.19 ± 0.13,1.24 ± 0.12,1.01 (active)
Cc1cc2ncc3c(n2n1)CCN(C(=O)c1cnoc1C)C3,0.857 ± 0.037,0.964 ± 0.077,1.02 ± 0.055,0.972 ± 0.045,1.11 ± 0.25,1.21 ± 0.43,0.896 (active)
CC(=O)N1CCN(C(=O)Cn2cnc(-c3ccc(C)cc3)cc2=O)CC1,0.929 ± 0.095,1.01 ± 0.1,1.06 ± 0.14,1.02 ± 0.058,1.17 ± 0.24,1.18 ± 0.45,0.964 (active)
CCCC(=O)OCOC(=O)C1=C(C)NC(C)=C(C(=O)OC)C1c1cccc(Cl)c1Cl (configuration not stated),0.752 ± 0.068,0.888 ± 0.064,1.07 ± 0.11,0.995 ± 0.048,1.18 ± 0.14,1.16 ± 0.16,1 (active)
COC(=O)c1ccc(-n2nnnc2SCC(=O)Nc2ccc(C)c(C)c2)cc1,0.529 ± 0.32,0.897 ± 0.057,0.98 ± 0.085,0.849 ± 0.063,1.14 ± 0.077,1.19 ± 0.15,1.02 (active)
Brc1ccc2[nH]cc(-c3nnc4ccc5ccccc5n34)c2c1,0.644 ± 0.051,0.877 ± 0.042,1.7 ± 0.35,0.971 ± 0.051,1.4 ± 0.1,2.08 ± 0.22,0.973 (active)
Cc1cc(C(=O)Nc2ccc(-n3nnn(C)c3=O)cc2)c(C)o1,1.01 ± 0.077,1.05 ± 0.083,0.809 ± 0.041,0.985 ± 0.064,1.25 ± 0.076,1.28 ± 0.17,1.01 (active)
CN1CCN(C(c2ccccc2)c2ccccc2)CC1.Cl.Cl,0.727 ± 0.12,0.833 ± 0.21,0.89 ± 0.05,0.701 ± 0.023,1.25 ± 0.29,1.03 ± 0.084,0.985 (active)
CS(=O)(=O)N(CC(=O)NCCSCc1cccc(Cl)c1)c1ccc(Cl)cc1,0.893 ± 0.093,0.962 ± 0.079,0.964 ± 0.044,0.904 ± 0.13,1.07 ± 0.062,0.902 ± 0.081,1 (active)
O=c1c(O)c(-c2cc(O)c(O)c(O)c2)oc2cc(O)cc(O)c12,1.51 ± 0.41,0.772 ± 0.04,0.968 ± 0.064,0.582 ± 0.035,0.894 ± 0.23,1.01 ± 0.21,0.908 (active)
C[C@H](Nc1ncnc2[nH]cnc12)c1cc2cccc(Cl)c2c(=O)n1-c1ccccc1,0.557 ± 0.042,0.808 ± 0.054,0.859 ± 0.024,0.728 ± 0.041,0.991 ± 0.095,1.1 ± 0.093,0.906 (active)
COc1ccc(OC2CCN(C(=O)C3CCOC3)C2)nn1 (configuration not stated),0.955 ± 0.12,1.04 ± 0.1,0.949 ± 0.11,1 ± 0.083,1.12 ± 0.072,1.23 ± 0.14,0.999 (active)
Cc1cc(I)cc2c1NC(c1cccc([N+](=O)[O-])c1)C1CC=CC21 (configuration not stated),0.921 ± 0.079,0.795 ± 0.058,0.867 ± 0.089,0.497 ± 0.039,1.17 ± 0.23,1.13 ± 0.25,1.02 (active)
O=C(O)CCCNCP(=O)(O)CCc1ccccc1,0.97 ± 0.099,0.91 ± 0.093,0.881 ± 0.083,0.964 ± 0.048,0.989 ± 0.14,0.963 ± 0.19,1.03 (active)
NC(=O)CC[C@H](N)C(=O)O,0.931 ± 0.076,0.998 ± 0.096,0.982 ± 0.023,0.949 ± 0.082,0.998 ± 0.039,1.04 ± 0.11,1.01 (active)
O=C(Oc1ccc(C=Nc2ccc([N+](=O)[O-])cc2)cc1)c1ccccc1,0.769 ± 0.061,0.967 ± 0.089,0.978 ± 0.056,0.713 ± 0.025,0.985 ± 0.12,1.12 ± 0.29,0.998 (active)
Nc1nc2c(ncn2C2CC(O)C(CO)O2)c(=O)[nH]1 (configuration not stated),0.96 ± 0.089,0.787 ± 0.059,0.93 ± 0.089,1.02 ± 0.043,1.26 ± 0.2,1.36 ± 0.28,1.02 (active)
CCOC(=O)C1=C(C)NC(C)=C(C(=O)OC)C1c1ccc(C)cc1 (configuration not stated),0.782 ± 0.069,0.743 ± 0.062,1.2 ± 0.046,0.815 ± 0.13,0.914 ± 0.039,1.34 ± 0.087,0.935 (active)
N[C@@H](CC(=O)N1CCn2c(nnc2C(F)(F)F)C1)Cc1cc(F)c(F)cc1F,0.793 ± 0.19,0.989 ± 0.063,0.905 ± 0.058,0.908 ± 0.044,1.05 ± 0.12,1.1 ± 0.16,0.998 (active)
Nc1c2c(nc3ccccc13)CCCC2 [Prestw-329],0.919 ± 0.075,0.967 ± 0.084,1.24 ± 0.11,1 ± 0.057,1.55 ± 0.12,1.66 ± 0.14,1 (active)
C[C@H](N[C@@H](CCc1ccccc1)C(=O)O)C(=O)N1CCC[C@H]1C(=O)O.O.O,1.15 ± 0.086,1.09 ± 0.16,1.03 ± 0.073,1.17 ± 0.31,0.953 ± 0.057,0.906 ± 0.077,0.993 (active)
O=C(OC(=Cc1nccn1Cc1ccc(Cl)cc1)c1ccccc1)c1ccccc1,0.323 ± 0.021,0.481 ± 0.05,0.394 ± 0.026,0.37 ± 0.015,1.36 ± 0.12,1.51 ± 0.13,0.973 (active)
COc1ccc(C2NC(=O)C(O)=C2C(C)=O)cc1 (configuration not stated),0.734 ± 0.057,0.884 ± 0.11,1.09 ± 0.095,0.914 ± 0.047,1.29 ± 0.085,1.41 ± 0.12,1.01 (active)
O=S(=O)(c1ccc(F)cc1)n1cccc1,0.812 ± 0.065,0.746 ± 0.047,1.09 ± 0.096,1.02 ± 0.05,1.49 ± 0.087,1.72 ± 0.22,0.988 (active)
